The record followed here is PubChem BioAssay (NCI).

About 79,000 compounds went through this panel and 15% of them were active in at least one assay; those are over-represented in the sample as a whole. A number with no mark means an inactive call. Active and inactive are the calls of the source. No stated cut-off is given here; in the data, active means growth inhibition above about 70%; inactive means the rest.

The nature of test [1]: NCI Yeast Anticancer Drug Screen. Data for the rad50 strain (AID 155).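 Further: 0% = growth of vehicle-only cultures of the same strain.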 As to conditions: S. cerevisiae rad50 strain growth inhibition, active compounds read high. The essentials:
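A DNA repair-deficient yeast mutant serves as the test organism; compound-induced growth inhibition is calculated against vehicle-treated cells.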

Test [2] in a line: NCI Yeast Anticancer Drug Screen. Data for the mec2-1 strain (AID 157). As to conditions: S. cerevisiae mec2-1 strain, active compounds read high. The essentials: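 Vehicle-treated cultures served as reference for growth inhibition of compound-exposed mec2-1 yeast.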
Test [3] is described as follows: NCI Yeast Anticancer Drug Screen. Data for the sgs1 mgt1 strain (AID 161).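 Further: 0% = growth of cultures given vehicle only.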 As to conditions: S. cerevisiae sgs1 mgt1 strain, active compounds read high. In outline:
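Read-out: growth inhibition vs vehicle controls. Cells: mutant yeast strain deficient in DNA damage repair.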

The nature of test [4]: NCI Yeast Anticancer Drug Screen. Data for the cln2 rad14 strain (AID 165).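 Further: 0% = growth equal to vehicle treated cultures.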 Conditions: S. cerevisiae cln2 rad14 strain, active compounds read high. The essentials:
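Each compound was tested on cln2 rad14 yeast. Inhibition of growth was calculated against vehicle-exposed controls.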

Test [5] is described as follows: NCI Yeast Anticancer Drug Screen. Data for the bub3 strain (AID 167). As to conditions: S. cerevisiae bub3 mutant strain, active compounds read high. In outline: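 Inhibition values come from growth of compound-treated mutant yeast normalised to vehicle-treated controls.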
Test [6] in a line: NCI Yeast Anticancer Drug Screen. Data for the mlh1 rad18 strain (AID 175). Conditions: S. cerevisiae mlh1 rad18 strain growth inhibition, active compounds read high. The essentials:
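Vehicle-treated cultures served as the reference for growth inhibition in a yeast strain carrying DNA damage repair alterations exposed to each compound.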

Where [7] appears, read: at 5.0 µM (retest, dose inferred, filed as 0.5).
Where [8] appears, read: at 50.0 µM (retest, dose inferred, filed as 5.0).

Take `CSc1nc(N)c2cnn(C3OC(CO)C(O)C3O)c2n1` (configuration not stated): the growth inhibition was -9% in test [1] (setting [7]); 8% in test [1] (setting [8]); 9.55% in test [1] (at 50.0 µM); -12% in test [2] (setting [7]); -11% in test [2] (setting [8]); 2.8% in test [2] (at 50.0 µM). The growth inhibition was -25% in test [3] (setting [7]); -6% in test [3] (setting [8]); 15.2% in test [3] (at 50.0 µM); 7% in test [4] (setting [7]); 28% in test [4] (setting [8]); 6.8% in test [4] (at 50.0 µM). Besides, the growth inhibition was 3% in test [5] (setting [7]); 80% (active) in test [5] (setting [8]); 12% in test [5] (at 50.0 µM); -20% in test [6] (setting [7]); -12% in test [6] (setting [8]); 22% in test [6] (at 50.0 µM).

`COC(=O)/C(=C/c1ccc(/C=C(/C(=O)O)c2ccc(OC)cc2)o1)c1ccccc1`: the growth inhibition was 3% in test [1] (setting [7]); 99% (active) in test [1] (setting [8]); 8.35% in test [1] (at 50.0 µM); 2% in test [2] (setting [7]); 99% (active) in test [2] (setting [8]); 10.8% in test [2] (at 50.0 µM). Further, the growth inhibition in test [3] (setting [7]) was 0%; in test [3] (setting [8]), 99% (active); in test [3] (at 50.0 µM), -3.5%; in test [4] (setting [7]), 15%; in test [4] (setting [8]), 99% (active); in test [4] (at 50.0 µM), 11.6%. Also, the growth inhibition in test [5] (setting [7]) was 0%; in test [5] (setting [8]), 99% (active); in test [5] (at 50.0 µM), 1.7%; in test [6] (setting [7]), 3%; in test [6] (setting [8]), 99% (active); in test [6] (at 50.0 µM), 30.8%.

In the case of `OCCN=C1c2ccccc2C2C(c3ccccc31)C1c3ccccc3C(=NCCO)c3ccccc3C21` (configuration not stated), the growth inhibition in test [1] (setting [7]) was -9%; in test [1] (setting [8]) it was 13%; in test [1] (at 50.0 µM) it was 46.8%; in test [2] (setting [7]), -4%; in test [2] (setting [8]), -8%; in test [2] (at 50.0 µM), 29.8%. Moreover, the growth inhibition is 6% in test [3] (setting [7]); 6% in test [3] (setting [8]); 37.4% in test [3] (at 50.0 µM); 4% in test [4] (setting [7]); 18% in test [4] (setting [8]); 31.1% in test [4] (at 50.0 µM). In addition, the growth inhibition in test [5] (setting [7]) was -6%; in test [5] (setting [8]), 6%; in test [5] (at 50.0 µM), 40.5%; in test [6] (setting [7]), 3%; in test [6] (setting [8]) it was 47%; in test [6] (at 50.0 µM), 82% (active).

In the case of `CCN(CC)CCOc1ccc(C(O)(Cc2ccc(Cl)cc2)c2ccccc2)cc1` (configuration not stated), the growth inhibition in test [1] (setting [7]) was 39%; in test [1] (setting [8]), 90% (active); in test [1] (at 50.0 µM) it was 90.9% (active); in test [2] (setting [7]), 35%; in test [2] (setting [8]) it was 87% (active); in test [2] (at 50.0 µM), 83.8% (active). Also, the growth inhibition in test [3] (setting [7]) is 58%; in test [3] (setting [8]) it was 95% (active); in test [3] (at 50.0 µM), 97.5% (active); in test [4] (setting [7]), 56%; in test [4] (setting [8]), 93% (active); in test [4] (at 50.0 µM), 98.3% (active). Moreover, the growth inhibition in test [5] (setting [7]) was 57%; in test [5] (setting [8]), 89% (active); in test [5] (at 50.0 µM), 81.2% (active); in test [6] (setting [7]), 51%; in test [6] (setting [8]), 89% (active); in test [6] (at 50.0 µM), 97.2% (active).

Turning to `Cc1ccc(S(=O)(=O)OCC2OC(c3ccccc3)OC3C(CO)OC(c4ccccc4)OC23)cc1` (configuration not stated), the growth inhibition in test [1] (setting [7]) was -1%; in test [1] (setting [8]) it was -6%; in test [1] (at 50.0 µM), 16.7%; in test [2] (setting [7]), 0%; in test [2] (setting [8]), -5%; in test [2] (at 50.0 µM) it was 50.5%. In addition, the growth inhibition in test [3] (setting [7]) was -3%; in test [3] (setting [8]) it was -6%; in test [3] (at 50.0 µM), 11.3%; in test [4] (setting [7]), 4%; in test [4] (setting [8]), -10%; in test [4] (at 50.0 µM), 16.2%. The growth inhibition was 0% in test [5] (setting [7]); -5% in test [5] (setting [8]); -0.65% in test [5] (at 50.0 µM); 0% in test [6] (setting [7]); -6% in test [6] (setting [8]); 60.5% in test [6] (at 50.0 µM).

On to `CCOC(=O)/C(C#N)=C/c1coc2cc(C)cc(C)c2c1=O`, for which the growth inhibition is 6% in test [1] (setting [7]); 100% (active) in test [1] (setting [8]); 70.4% (active) in test [1] (at 50.0 µM); 2% in test [2] (setting [7]); 97% (active) in test [2] (setting [8]); 90.4% (active) in test [2] (at 50.0 µM). The growth inhibition is -3% in test [3] (setting [7]); 98% (active) in test [3] (setting [8]); 79.9% (active) in test [3] (at 50.0 µM); -2% in test [4] (setting [7]); 89% (active) in test [4] (setting [8]); 89.3% (active) in test [4] (at 50.0 µM). Further, the growth inhibition in test [5] (setting [7]) is -20%; in test [5] (setting [8]), 93% (active); in test [5] (at 50.0 µM), 83% (active); in test [6] (setting [7]), 15%; in test [6] (setting [8]), 98% (active); in test [6] (at 50.0 µM) it was 65.8%.

For the compound `CC12CCC(=O)C=C1CCC1C2C(O)CC2(C)C(c3csc(N)n3)CCC12` (configuration not stated), the growth inhibition in test [1] (setting [7]) is 58%; in test [1] (setting [8]), 98% (active); in test [1] (at 50.0 µM), 98.8% (active); in test [2] (setting [7]) it was 17%; in test [2] (setting [8]) it was 98% (active); in test [2] (at 50.0 µM) it was 96.8% (active). In addition, the growth inhibition in test [3] (setting [7]) was 49%; in test [3] (setting [8]), 97% (active); in test [3] (at 50.0 µM), 98% (active); in test [4] (setting [7]) it was 23%; in test [4] (setting [8]) it was 90% (active); in test [4] (at 50.0 µM) it was 94.5% (active). The growth inhibition in test [5] (setting [7]) was 27%; in test [5] (setting [8]), 97% (active); in test [5] (at 50.0 µM) it was 96.8% (active); in test [6] (setting [7]), 38%; in test [6] (setting [8]), 96% (active); in test [6] (at 50.0 µM), 96% (active).

For the compound `COc1ccc(C2c3cc4c(cc3OC(O)C2C)OCO4)cc1` (configuration not stated), the growth inhibition in test [1] (setting [7]) is -3%; in test [1] (setting [8]), 69%; in test [1] (at 50.0 µM), 96.8% (active); in test [2] (setting [7]) it was -6%; in test [2] (setting [8]) it was 49%; in test [2] (at 50.0 µM), 93.5% (active). The growth inhibition was -2% in test [3] (setting [7]); 78% (active) in test [3] (setting [8]); 98.3% (active) in test [3] (at 50.0 µM); -2% in test [4] (setting [7]); 42% in test [4] (setting [8]); 95.3% (active) in test [4] (at 50.0 µM). Moreover, the growth inhibition in test [5] (setting [7]) is -2%; in test [5] (setting [8]) it was 67%; in test [5] (at 50.0 µM), 97% (active); in test [6] (setting [7]), -1%; in test [6] (setting [8]) it was 74% (active); in test [6] (at 50.0 µM), 97.5% (active).

For `CC(NC(=O)C(Cc1ccccc1)NC(=O)c1ccc[n+](Cc2ccccc2)c1)C(N)=O` (configuration not stated), the growth inhibition in test [1] (setting [7]) was 0%; in test [1] (setting [8]), -5%; in test [1] (at 50.0 µM) it was 0.65%; in test [2] (setting [7]), 0%; in test [2] (setting [8]), -2%; in test [2] (at 50.0 µM), -3.05%. Moreover, the growth inhibition in test [3] (setting [7]) was -1%; in test [3] (setting [8]) it was 3%; in test [3] (at 50.0 µM) it was -9.9%; in test [4] (setting [7]), 0%; in test [4] (setting [8]) it was -1%; in test [4] (at 50.0 µM), -4.7%. Further, the growth inhibition in test [5] (setting [7]) was 1%; in test [5] (setting [8]), -11%; in test [5] (at 50.0 µM), -1.9%; in test [6] (setting [7]) it was -1%; in test [6] (setting [8]), -2%; in test [6] (at 50.0 µM) it was 28.1%.
